ELG1 genotox: inducers of genotoxicity in HEK293T ELG1-luciferase cells | HEK293T ELG1-luciferase reporter, luminescence, 16 h | Potency, µM (top dose mostly 46 µM), without a hit: at the highest dose activity change, positive = activation, actives largely listed as activators | 330,000 tested, 1.3% active; also: % of control where 0% means no effect; nearly all actives have a fitted effect of over 60% in size
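ELG1-luciferase HEK293T cells, 2,000/well; compound pinned in; 16 hr, 37 °C, 5% CO2; ONE-Glo, 30 min RT; luminescence on CCD imager.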
FLuc counter: firefly luciferase modulation, counter-screen for miR-21 project | P08659 | purified FLuc, Km substrates, luminescence inhibition | Potency, µM (top dose mostly 57.5 µM), inactives show top-dose activity change, negative = inhibition, most hits filed as inhibitors | 360,000 tested, 6.9% active | AID 588342;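 also: plate controls were vehicle for no effect and reference inhibitor for full effect; nearly all actives have a fitted effect of over 55% in size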
Target sequence (P08659 whole entry, looked up): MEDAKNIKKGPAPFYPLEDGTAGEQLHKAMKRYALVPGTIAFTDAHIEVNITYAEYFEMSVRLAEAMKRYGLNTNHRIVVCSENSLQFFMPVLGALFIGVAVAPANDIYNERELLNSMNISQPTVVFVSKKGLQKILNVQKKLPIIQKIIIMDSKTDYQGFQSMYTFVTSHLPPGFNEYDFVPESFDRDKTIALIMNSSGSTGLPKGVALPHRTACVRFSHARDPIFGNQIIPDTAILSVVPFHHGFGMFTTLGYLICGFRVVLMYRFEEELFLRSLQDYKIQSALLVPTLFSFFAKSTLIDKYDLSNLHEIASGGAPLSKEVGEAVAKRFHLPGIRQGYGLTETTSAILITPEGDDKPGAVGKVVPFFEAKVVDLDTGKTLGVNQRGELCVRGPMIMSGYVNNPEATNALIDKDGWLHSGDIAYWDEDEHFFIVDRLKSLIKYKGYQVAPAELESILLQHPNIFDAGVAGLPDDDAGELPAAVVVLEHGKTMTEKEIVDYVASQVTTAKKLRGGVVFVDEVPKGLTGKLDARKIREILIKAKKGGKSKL
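Purified P. pyralis luciferase, 10 nM final, with Km-level 10 uM D-luciferin and 10 uM ATP in 50 mM Tris acetate pH 7.5, 10 mM Mg acetate, 0.01% Tween-20, 0.05% BSA; 6-point qHTS titration about 60 µM downward; luminescence read.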
Rab9 promoter act: Rab9 promoter activation. Huh7 Rab9 promoter-luciferase reporter, luminescence, 24 h. Potency, µM (series often up to 9.22 µM), for the others: top-dose activation, negative = inhibition, hits mostly activators. 320,000 tested, 2.8% active. AID 485297; also: % of control where 0% means no effect; nearly all actives have a fitted effect of over 60% in size
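Luminescence read-out: Huh7 cells stably expressing Rab9-luciferase, treated 24 h with compound at 37 °C, then lysed with luciferase reagent for 10 min at ambient before reading.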
NPC1 prom act: activates the NPC1 promoter; Huh7 NPC1 promoter luciferase reporter, 24 h; Potency, µM (titrated, usually from 9.22 µM), for the others: top-dose activation, most hits filed as activators; 320,000 tested, 2.4% active; AID 485313; also: % of control where 0% means no effect; nearly all actives have a fitted effect of over 60% in size
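Luciferase expression driven by the NPC1 promoter was measured in stably transfected Huh7 cells after a 24 h compound incubation, using a luciferase reagent and a luminescence read.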
ELG1 DNA repair: blocks ELG1-dependent DNA repair in HEK293T cells | 330,000 tested, 2.3% active | Potency, µM (series often up to 46.1 µM), for the others: at the highest dose activity change, negative = inhibition, hits mostly inhibitors | AID 504467 | HEK293T ELG1-luciferase reporter, luminescence, 16 h; DNA damage induced by 5-fluorouridine; also: % is scaled to controls: 0 for no effect and ±100 for the full control effect; nearly all actives have a fitted effect of over 55% in size
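5-Fluorouridine DNA damage + compound/DMSO, 2,000 cells/well, 16 h, 37 °C/5% CO2. ONE-Glo, 30 min RT, luminescence. Readout = decrease in reporter signal.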
SMN2 splice up: increases expression of the SMN2 splice variant | AID 1458 | HEK293 SMN2-luciferase splicing reporter, luminescence, 30-36 h | Potency, µM (series often up to 46.1 µM), without a hit: top-dose activity change, positive = activation, most hits filed as activators | 210,000 tested, 2.8% active; also: % of control where 0% means no effect; nearly all actives have a fitted effect of over 55% in size
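HEK293 cells carry an SMN2 […]–luciferase reporter in which exon 7 inclusion puts luciferase in frame. Cells were plated 10-12 h before compound addition, then incubated 30-36 h at 37C. ONE-Glo luminescence was read; sodium butyrate at 4.5 mM final served as control.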
Numbers without * were called inactive; ? = inconclusive; / = not tested or not shown; [ ] = another dose, or the depositor's remark. Most compounds without a hit are left out; they make up all but 9.3% or so of the library. Calls follow the shape of the dose curve; as a rule, active = well fitted curve in the direction sought with a large enough effect; inconclusive = small, poorly fitted or top-dose-only effect, or another doubt; inactive = no such curve, though single readings can be large; an effect the other way counts as inactive or inconclusive. Potency is read from the fitted curve at half-maximal effect.

SMILES	ELG1 genotox	FLuc counter	Rab9 promoter act	NPC1 prom act	ELG1 DNA repair	SMN2 splice up
CCOc1cccc(C(=O)Nc2ccc(NC(=O)c3cc4ccccc4o3)c(OC)c2)c1	3%	0%	-7%	-7%	1%	/
Cc1cc(C(=O)CSc2n[nH]c(N)n2)c(C)n1-c1ccccc1	4.5µM*	6µM*	?	2.5µM*	?	11µM*
CC(C)(OC(=O)c1ccc(C#N)cc1)c1cc2ccccc2c(=O)o1	0%	-2%	0%	-4%	25%	/
COc1ccc(C(=O)COC(=O)c2cc(-c3cccs3)nc3ccccc23)cc1	/	2.7µM*	/	/	/	-9%
COc1cccc(NC(=O)c2cncs2)c1	0%	-6%	-2%[1.84 µM]	0%	3%	/
O=C(Nc1cccc(S(=O)(=O)N2CCCCC2)c1)c1cc2ccccc2o1	-9%	8.5µM*	13%	0%	?	/
CCCC(=O)NC(=S)Nc1ccc(N2CCN(C(=O)c3cccs3)CC2)cc1	-15%	-5%	-11%	-2%	16µM*	-6%
CCOC(=O)Cc1csc(NC(=O)/C=C\c2ccccc2)n1	-2%	5.4µM*	9%	22%	?	4%
O=C(NCc1cccc2ccccc12)[C@H]1C[C@@H]1[C@H](NP(=O)(c1ccccc1)c1ccccc1)c1ccccc1	/	/	/	/	/	-31%
COc1ccccc1OCCNC(=O)C1CC(=O)N(c2cccc(SC)c2)C1 (centres undefined)	1%	-1%	-2%	-1%	5%	/
CCc1ccc(/C=C/C(=O)c2ccc(N3CCOCC3)cc2)cc1	2%	1.5µM*	-1%	1%	-3%	-31%
COc1ccc(N2CCN(CCCNC(=O)Cn3c(=O)c4cccn4c4ccccc43)CC2)cc1	-1%	0%	0%	2%	7%	/
CNC(=O)Nc1cccc2cccnc12	-1%	5%	-5%	-2%	0%	/
COc1ccc(OC)c(NC(=O)c2cc(OC(C)=O)cc(C(=O)Nc3cc(OC)ccc3OC)c2)c1	-16%	3%	-12%	-10%	?	/
C/C=C/c1ccc(OCCOCCNCc2ccccc2)c(OC)c1	-5%	-1%	-4%	-1%	-10%	/
CCc1ccc(CNC(=O)CN2C(=O)CSc3ccc(S(=O)(=O)N4CCOCC4)cc32)cc1	/	-23%	/	/	/	/
CCS(=O)(=O)N1Cc2ccccc2CC1C(=O)Nc1nc2ccccc2[nH]1 (centres undefined)	?	15µM*	20%	24%	?	?
c1ccc(CSc2ccc(-c3cccs3)nn2)nc1	17%	24µM*	2.2µM*	3.5µM*	?	16µM*
COc1cccc(NC(=O)COc2cc(O)c3c(c2)OC(C)(C)CC3=O)c1	12%	4.3µM*	?	?	?	/
CCc1nc2oc3ccccc3c(=O)c2cc1C(=O)OC	?	13µM*	3.5µM*	3.2µM*	?	/
COC(=O)c1cccc(C23CC4(C2)[C@H](CN(Cc2ccc(C(F)(F)F)cc2)[C@@H]4c2ccccc2)C3c2ccc(C(F)(F)F)cc2)c1 (some centres undefined)	0%	0%	-8%	-9%	-7%	-55%
Cc1ccc(NC2=Nc3ccccc3CS2)cc1	?	0.48µM*	0.32µM*	0.32µM*	?	/
Cc1cc2c(cc1S(=O)(=O)N1CCC(C(N)=O)CC1)OCC(=O)N2	/	1%	/	/	/	/
O=C(O)CCC(=O)OCCCc1cc2ccccc2c(=O)o1	0%	/	/	/	?	/
COc1ccc(NC(=O)c2ccc(NC(=O)c3ccncc3)cc2)cc1	10µM*	1%	-7%	0%	21%	/
SMILES	ELG1 genotox	FLuc counter	Rab9 promoter act	NPC1 prom act	ELG1 DNA repair	SMN2 splice up
CC(=O)Nc1sc(-c2ccc(Cl)cc2)nc1-c1ccccc1	1%	-14%	-3%	-7%	13%	/
CC(C)(C)c1ccc(C(=O)Nc2ccc(N3CCOCC3)cc2)cc1	-9%	?	-8%	-2%	18µM*	-25%
COc1ccc(N2CCN(C(=O)c3ccc(-c4nc5ccccc5s4)o3)CC2)cc1	2%	9.5µM*	18%	2%	-1%	/
Cc1cccc(C(=O)Nc2nnc(SCC(=O)Nc3ccc4c(c3)oc3ccccc34)s2)c1	13%	?	11%	13%	?	28%
Cc1ccc(C(=O)O/N=C(\N)c2ccccn2)c(C)c1	-17%	0.021µM*	?	0.032µM*	?	/
CCOC(=O)C(=Cc1ccc(OCc2ccc([N+](=O)[O-])cc2)c(OC)c1)C(=O)OCC	-9%	15µM*	-2%	-3%	18µM*	-13%
O=C(CCN1C(=O)S/C(=C\c2ccc(Cl)cc2)C1=O)Nc1ccc(C(=O)O)cc1	13%	15µM*	30%	-5%	?	/
CC(=O)Cc1nsc(NC(=O)c2ccc(-c3ccccc3Cl)o2)n1	?	11µM*	8%	4%	12%	11µM*
O=C(NNC(=O)C1COc2ccccc2O1)c1ccccc1O (centres undefined)	-5%	1%	-6%	?	18%	/
C=CCOc1ccc(/C=C/C(=O)OCC(=O)N2CCN(C(C)=O)CC2)cc1	2%	/	/	/	3%	/
NC(=O)c1ccccc1OC1CCC1	-7%	3%	-6%	2%	-13%	/
Cc1nc2ccc(C(=O)Nc3ccccc3Cl)cc2s1	?	17µM*	1.1µM*	2.5µM*	?	/
CSCCC(NS(=O)(=O)c1ccc(C)cc1)C(=O)NNC(=O)c1csc(N2CCOCC2)n1 (centres undefined)	0%	2%	2%	0%	-2%	/
CC1CCCC(C)N1C(=O)c1ccc(S(=O)(=O)NCc2ccco2)cc1 (centres undefined)	-14%	1%	-3%	-6%	12µM*	/
O=C(OCc1nnc(-c2ccccc2)o1)c1ccccc1	1%	15µM*	15%	1%	9%	9%
COc1cc(NC(=O)C2=C(N3CCOCC3)/C(=C/c3ccc(Cl)cc3)CC2)cc(OC)c1OC	-6%	-1%	-2%	-2%	16µM*	-10%
Cc1nn(-c2ccc([N+](=O)[O-])cc2)c2c1C(c1cccc(Br)c1)N1C(=N2)C(=O)Nc2ccccc21 (centres undefined)	-8%	-1%	-17%	-15%	?	-1%
